Our source for the composite z-score and z-score values is PubChem BioAssay.

SMILES strings stand for the structures. The source made the active and inactive calls.

The test system of experiment [1] is Plasmodium falciparum Sir2 (PF13_0152, Sir2A). Kind of experiment: Plasmodium falciparum Sir2A binding compounds – biochemical, small-molecule microarray, 635 nm fluorescence, primary screen (AID 1098).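 Also: score merges spot fluorescence intensity with its signal-to-noise ratio.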 Particulars: fluorescence 635 nm, higher = more signal.
The nature of experiment [2]: probe aDKK1 binding to arrayed compounds – biochemical, biotinylated probe, 635/667 nm fluorescence, primary screen (AID 1099).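 Also: score merges 667nm spot fluorescence with signal to noise across triplicate slides.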 Particulars: small-molecule microarray, higher = more signal.
A short description of experiment [3]: probe aCHRDL2 binding to arrayed compounds – biochemical, biotinylated probe, 635/667 nm fluorescence, primary screen (AID 1100). To be noted: small-molecule microarray, higher = more signal.
The nature of experiment [4]: change in splice reporter luminescence, either direction, cell-based, HEK293, spliceosome inhibition project, primary screen (AID 1101).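 Also: HEK293 cells carrying a splicing-competent luciferase reporter gene; test concentration not given here.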 To be noted: HEK293 splicing luciferase reporter, 24 h, higher = more signal, called active from +8 up or from −8 down.
Experiment [5] addresses Fibroblast growth factor 10 (Homo sapiens) (UniProt O15520). Briefly: compounds binding fibroblast growth factor 10 – biochemical, small-molecule microarray, 635 nm fluorescence, primary screen (AID 1102). Particulars: FGF10 binding, fluorescence 635 nm, higher = more signal.
The test system of experiment [6] is glycogen synthase kinase-3 (GSK3A per assay name; protocol says GSK3B). Kind of experiment: compounds binding glycogen synthase kinase-3 – biochemical, small-molecule microarray, 635 nm fluorescence, GSK3A, primary screen (AID 1103). Also: the record names both GSK3A and GSK3B. Particulars: fluorescence 635 nm, higher = more signal.
The target in experiment [7] is Epidermal growth factor receptor (Homo sapiens) (UniProt P00533). Briefly: compounds binding epidermal growth factor receptor – biochemical, small-molecule microarray, 635 nm fluorescence, primary screen (AID 1104).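 Also: score merges 667 nm emission intensity with spot signal to noise over triplicate slides.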 To be noted: EGFR binding, higher = more signal.
Sequence of Epidermal growth factor receptor (Homo sapiens) (P00533 whole entry, looked up): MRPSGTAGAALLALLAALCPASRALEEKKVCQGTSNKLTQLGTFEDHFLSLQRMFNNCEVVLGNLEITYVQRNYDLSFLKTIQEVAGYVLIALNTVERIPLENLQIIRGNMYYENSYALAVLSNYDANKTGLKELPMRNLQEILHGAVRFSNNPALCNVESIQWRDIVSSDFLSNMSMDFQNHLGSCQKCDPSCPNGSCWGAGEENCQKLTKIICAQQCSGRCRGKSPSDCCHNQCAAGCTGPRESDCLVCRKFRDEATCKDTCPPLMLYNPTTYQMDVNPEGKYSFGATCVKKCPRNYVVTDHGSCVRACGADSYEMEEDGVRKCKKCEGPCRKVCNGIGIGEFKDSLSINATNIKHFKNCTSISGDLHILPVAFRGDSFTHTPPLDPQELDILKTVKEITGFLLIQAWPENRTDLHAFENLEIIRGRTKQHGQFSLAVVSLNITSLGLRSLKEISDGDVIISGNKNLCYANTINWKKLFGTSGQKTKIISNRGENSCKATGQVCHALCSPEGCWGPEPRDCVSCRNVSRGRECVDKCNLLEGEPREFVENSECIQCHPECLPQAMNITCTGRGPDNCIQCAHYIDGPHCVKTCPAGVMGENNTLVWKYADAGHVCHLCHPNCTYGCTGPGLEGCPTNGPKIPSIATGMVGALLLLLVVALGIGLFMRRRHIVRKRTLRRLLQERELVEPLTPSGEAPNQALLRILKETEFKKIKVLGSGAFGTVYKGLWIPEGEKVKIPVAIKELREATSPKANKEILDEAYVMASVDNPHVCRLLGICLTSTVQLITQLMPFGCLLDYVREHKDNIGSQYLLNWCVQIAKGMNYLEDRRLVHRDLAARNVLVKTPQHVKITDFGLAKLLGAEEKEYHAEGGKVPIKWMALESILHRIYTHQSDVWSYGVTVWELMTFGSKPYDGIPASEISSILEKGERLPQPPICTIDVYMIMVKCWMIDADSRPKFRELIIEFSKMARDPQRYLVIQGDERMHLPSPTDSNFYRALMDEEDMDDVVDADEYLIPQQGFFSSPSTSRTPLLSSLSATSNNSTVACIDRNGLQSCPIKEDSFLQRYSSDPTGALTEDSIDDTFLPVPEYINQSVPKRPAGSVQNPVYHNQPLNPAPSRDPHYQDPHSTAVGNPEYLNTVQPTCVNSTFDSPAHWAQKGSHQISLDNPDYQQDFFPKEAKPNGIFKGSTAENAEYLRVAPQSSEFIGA
The target of experiment [8] is Follistatin-related protein 3 (Homo sapiens) (UniProt O95633). Kind of experiment: compounds binding follistatin-related protein 3 – biochemical, small-molecule microarray, 635 nm fluorescence, primary screen (AID 1105).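 Also: score merges emission near 667 nm and signal to noise per printed spot across three slides.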 To be noted: FSTL3 binding, higher = more signal.
Sequence of Follistatin-related protein 3 (Homo sapiens) (O95633 whole entry, looked up): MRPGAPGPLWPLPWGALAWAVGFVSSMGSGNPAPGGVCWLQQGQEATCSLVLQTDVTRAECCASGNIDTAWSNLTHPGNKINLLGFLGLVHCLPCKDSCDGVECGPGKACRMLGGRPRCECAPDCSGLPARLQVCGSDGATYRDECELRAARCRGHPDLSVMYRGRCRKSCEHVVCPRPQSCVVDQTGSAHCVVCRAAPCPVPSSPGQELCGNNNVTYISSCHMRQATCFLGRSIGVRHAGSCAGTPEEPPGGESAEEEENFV
Experiment [9] deals with Dickkopf-related protein 1 (Homo sapiens) (UniProt O94907). Kind of experiment: small molecules binding DKK1 protein – biochemical, small-molecule microarray, 635 nm fluorescence scan, primary screen (AID 1106).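 Also: score merges emission near 667 nm with signal to noise over three replicate slides.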 To be noted: higher = more signal.
Sequence of Dickkopf-related protein 1 (Homo sapiens) (O94907 whole entry, looked up): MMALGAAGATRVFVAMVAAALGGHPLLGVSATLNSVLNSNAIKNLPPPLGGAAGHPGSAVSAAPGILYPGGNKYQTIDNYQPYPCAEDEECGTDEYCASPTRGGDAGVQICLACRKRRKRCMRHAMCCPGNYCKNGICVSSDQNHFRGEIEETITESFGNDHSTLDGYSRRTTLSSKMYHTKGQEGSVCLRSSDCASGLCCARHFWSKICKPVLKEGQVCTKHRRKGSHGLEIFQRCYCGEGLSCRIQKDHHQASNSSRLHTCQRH
Experiment [10] has as its system Inhibin beta A chain (activin A). Briefly: small molecules binding activin A – biochemical, small-molecule microarray, 635 nm fluorescence scan, primary screen (AID 1107).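 Also: mouse activin A protein probed at 4.33 µg/mL on printed slides; score merges bound-protein fluorescence near 667 nm with spot signal-to-noise.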 Particulars: INHBA, higher = more signal.
Experiment [11] deals with Human papillomavirus type 1a protein E7 (residues 44-93). Kind of experiment: small molecules binding HPV E7 44-93 – biochemical, small-molecule microarray, residues 44-93, 635 nm fluorescence, primary screen (AID 1108).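 Also: E7 fragment applied at 1 µg/mL in TBST for 1 h at 4 C; score combines spot fluorescence with its signal to noise ratio.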 Particulars: fluorescence 635 nm, higher = more signal.
The nature of experiment [12]: hepatitis C replication reporter changes, two-sided – Huh7 cells, luciferase reporter, HCV replication inhibitor project, primary screen (AID 1109).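 Also: huh7 hepatoma cells harbouring a luciferase neomycin HCV replicon reporter; luciferase luminescence as measure of HCV replicon replication; test concentration not given here.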 Particulars: Huh7 HCV replicon luciferase reporter, 48 h; higher = more signal.
The target in experiment [13] is Left-right determination factor 2 (Homo sapiens) (UniProt O00292). Kind of experiment: small molecules binding LEFTY2 protein – biochemical, small-molecule microarray, 635 nm fluorescence scan, primary screen (AID 1110). To be noted: higher = more signal.
Sequence of Left-right determination factor 2 (Homo sapiens) (O00292 whole entry, looked up): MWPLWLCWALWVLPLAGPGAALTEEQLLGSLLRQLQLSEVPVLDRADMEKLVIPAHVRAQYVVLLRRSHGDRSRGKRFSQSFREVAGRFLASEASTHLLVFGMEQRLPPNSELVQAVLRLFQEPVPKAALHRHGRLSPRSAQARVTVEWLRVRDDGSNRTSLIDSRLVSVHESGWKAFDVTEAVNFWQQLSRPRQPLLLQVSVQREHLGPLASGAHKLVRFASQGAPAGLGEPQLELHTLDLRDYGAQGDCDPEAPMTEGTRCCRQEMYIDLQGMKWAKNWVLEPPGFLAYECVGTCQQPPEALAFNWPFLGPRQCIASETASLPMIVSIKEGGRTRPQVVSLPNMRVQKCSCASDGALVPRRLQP
The target of experiment [14] is Calmodulin-1 (Homo sapiens) (UniProt P0DP23). Briefly: small molecules binding calmodulin-1 with EGTA – biochemical, small-molecule microarray, Cy5-labelled CALM1, profiling panel (AID 1111).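 Also: labelled calmodulin applied in Tris saline Tween buffer holding calcium plus EGTA and DTT.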 Particulars: Cy5-CALM1 binding fluorescence, higher = more signal.
Experiment [15] has the same target. Briefly: small molecules binding Ca-loaded calmodulin-1 – biochemical, small-molecule microarray, Cy5-labelled CALM1, plus calcium, artefact control for SMM control-protein annotation, profiling panel (AID 1112).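 Also: score merges spot fluorescence with signal to noise from triplicate slides.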 Particulars: Cy5-CALM1 binding fluorescence, higher = more signal.
The nature of experiment [16]: probe aWnt5a binding to arrayed compounds – biochemical, biotinylated probe, 635/667 nm fluorescence, primary screen (AID 1113).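 Also: score merges 667 nm fluorescence intensity with signal-to-noise per printed feature.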 To be noted: small-molecule microarray, higher = more signal.
Experiment [17] can be described thus: probe aShh binding to arrayed compounds – biochemical, biotinylated probe, 635/667 nm fluorescence, primary screen (AID 1114).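 Also: probe is biotin-labelled aShh protein from a stem cell growth factor screen; measures binding of labelled protein to compounds printed on the slide; score merges feature fluorescence at 667 nm with signal-to-noise.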 Particulars: small-molecule microarray, higher = more signal.
Experiment [18] is described as follows: probe aNog binding to arrayed compounds – biochemical, biotinylated probe, 635/667 nm fluorescence, primary screen (AID 1115).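 Also: probe is biotinylated aNog protein used at 0.15 µg/mL for 1 h at 4 C; z-score combines 667 nm fluorescence of each spot with its signal to noise.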 To be noted: small-molecule microarray, higher = more signal.
Experiment [19] deals with Torsin-1A-interacting protein 1 (Homo sapiens) (UniProt Q5JTV8). Briefly: compound microarray binding of lysate hLAP1 – cell lysate, small-molecule microarray, COS7 lysate, 635/667 nm fluorescence, primary screen (AID 1116). To be noted: 635 nm fluorescence, higher = more signal.
Sequence of Torsin-1A-interacting protein 1 (Homo sapiens) (Q5JTV8 whole entry, looked up): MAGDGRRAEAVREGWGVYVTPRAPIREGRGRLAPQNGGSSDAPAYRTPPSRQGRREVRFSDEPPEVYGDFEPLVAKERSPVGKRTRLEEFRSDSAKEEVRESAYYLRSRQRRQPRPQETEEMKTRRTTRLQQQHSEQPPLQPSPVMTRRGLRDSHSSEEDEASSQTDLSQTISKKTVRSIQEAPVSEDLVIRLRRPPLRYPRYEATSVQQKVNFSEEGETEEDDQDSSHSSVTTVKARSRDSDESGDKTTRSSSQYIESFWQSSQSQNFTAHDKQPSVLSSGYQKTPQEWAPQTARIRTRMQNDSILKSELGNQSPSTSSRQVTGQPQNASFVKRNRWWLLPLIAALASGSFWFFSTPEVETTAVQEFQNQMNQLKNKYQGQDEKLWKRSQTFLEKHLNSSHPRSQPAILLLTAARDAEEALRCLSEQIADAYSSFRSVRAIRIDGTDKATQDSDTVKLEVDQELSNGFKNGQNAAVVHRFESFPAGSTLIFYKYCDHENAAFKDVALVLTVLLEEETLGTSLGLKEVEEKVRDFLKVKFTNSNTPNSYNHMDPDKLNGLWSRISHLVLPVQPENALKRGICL
The target in experiment [20] is Alpha-bungarotoxin (Bungarus multicinctus) (UniProt P60615). Briefly: compounds binding labelled alpha-BTX control protein – biochemical, small-molecule microarray, Alexa647 label, 635/667 nm fluorescence, artefact control for SMM control protein annotation, profiling panel (AID 1117). Particulars: alpha-BTX-A647 binding fluorescence, higher = more signal.
Sequence of Alpha-bungarotoxin (Bungarus multicinctus) (P60615 whole entry, looked up): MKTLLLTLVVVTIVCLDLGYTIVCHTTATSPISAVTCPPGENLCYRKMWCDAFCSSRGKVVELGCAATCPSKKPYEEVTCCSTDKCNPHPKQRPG

Sequence of Fibroblast growth factor 10 (Homo sapiens) (O15520 whole entry, looked up): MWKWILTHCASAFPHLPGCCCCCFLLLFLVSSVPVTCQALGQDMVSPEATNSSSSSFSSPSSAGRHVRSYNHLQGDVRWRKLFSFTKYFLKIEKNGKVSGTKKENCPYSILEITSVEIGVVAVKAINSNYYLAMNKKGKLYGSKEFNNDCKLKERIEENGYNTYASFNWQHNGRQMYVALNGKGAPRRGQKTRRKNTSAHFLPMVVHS

For `O=C1OCCC/C=C\[C@H]2OC34C=CCN(Cc5ccccc5)C(=O)[C@H]3N(CCO)C(=O)[C@@H]4C12` (stereo not given in full), the composite z-score was 1.76 in [1]; -0.214 in experiment [2]; 0.222 in experiment [3]; 0.049 in [5]; 0.124 in experiment [6]; -0.71 in experiment [7]. The composite z-score in experiment [8] was -0.579; in experiment [9], -0.461; in [10], 0.765; in experiment [11] it was -0.574; in [13] it was 0.518; in experiment [14], -0.251. The composite z-score in [15] is 0.774; in [16] it was -0.169; in [17], -0.0709; in experiment [18], -0.33; in experiment [19] it was -0.447; in [20], -1.06. Further, the figures for the z-score in [4] and in [12] were -1.25 (inactive) and 0.0684, respectively.

For the compound `O=C1N(Cc2ccccc2)c2ccccc2C[C@@]12N=C(c1ccc(OCCCO)cc1)O[C@H]2c1ccccc1`, the composite z-score in experiment [1] is -0.0351; in experiment [2], 0.184; in [3], 0.923; in [5], 0.457; in [6] it was 0.977; in [7] it was 0.282. In addition, the composite z-score in experiment [8] was 0.319; in [9], -0.648; in experiment [10], 0.295; in experiment [11], 1.34; in experiment [13] it was -0.297; in experiment [14], 0.333. The composite z-score in experiment [15] is -0.458; in experiment [16] it was -0.103; in experiment [17], 0.0948; in experiment [18], 0.576; in [19], 0.176; in experiment [20], 0.849. The z-score was -0.521 (inactive) in [4] and -3.11 in experiment [12].

As to `COC(=O)[C@H](Cc1ccccc1)N1CC(C)(OC)O[C@@H](Cc2ccccc2)[C@H]1/C=C/C1CC1` (stereo not given in full), the composite z-score in experiment [1] is 0.292; in [2], -0.158; in experiment [3], 0.0982; in experiment [5], -0.105; in experiment [6], 0.178; in [7], -0.359. In addition, the composite z-score in experiment [8] is -0.151; in experiment [9], -0.268; in experiment [10], 0.609; in experiment [11], 0.208; in experiment [13], -0.17; in [14], -0.0441. For the same compound, the composite z-score was -0.233 in [15]; -0.0239 in experiment [16]; -0.198 in [17]; 0.0299 in experiment [18]; 0.726 in experiment [19]; 0.2 in [20]. The z-score is -0.579 (inactive) in experiment [4] and -1.84 in experiment [12].

Regarding `COc1ccc([Si](C)(C)[C@H]2[C@H](CC(=O)N3CCC[C@H]3CO)O[C@@]3(C(=O)N(C)c4c(Br)cc(C)cc43)[C@@H]2C)cc1`, the composite z-score in experiment [1] was 1.91; in [2], 0.94; in experiment [3] it was 0.244; in [5], 1.5; in [6] it was 1.32; in [7], 0.775. Further, the composite z-score in experiment [8] was found to be 1.16; in [9], 1.08; in experiment [10] it was 1.34; in [11] it was 1.45; in experiment [13], 0.946; in experiment [14] it was 0.783. The composite z-score in [15] was 0.339; in experiment [16], 1.19; in experiment [17] it was 1.28; in experiment [18], 0.241; in experiment [19], 0.128; in experiment [20], 1.26. The z-score in experiment [4] was 0.00593 (inactive); in [12], -2.

For the compound `CN1C(=O)C2C=CC(C(O)c3ccc([N+](=O)[O-])cc3)N(Nc3ccccc3)C2C1=O` (stereo not given), the composite z-score amounted to 1.25 in experiment [1]; 0.279 in experiment [2]; 0.998 in experiment [3]; 0.898 in experiment [5]; 0.895 in experiment [6]; 0.0754 in [7]. The composite z-score in [8] was 1.01; in experiment [9] it was -0.157; in experiment [10], 0.905; in [11], 1.41; in experiment [13], -0.258; in experiment [14], 2.04. Further, the composite z-score turned out to be 0.843 in [15]; 0.0968 in experiment [16]; 1.01 in [17]; 1.53 in [18]; 0.0788 in experiment [19]; 1.44 in [20]. For the same compound, the z-score in experiment [4] was 0.293 (inactive); in experiment [12], 0.514.
